PubChem BioAssay (Tox21)
Inconclusive results are not listed. Activity calls are given as the source filed them. Unless noted, calls follow the shape of the dose curve; as a rule, active = well fitted curve in the direction sought with a large enough effect in the repeat runs; inconclusive = weak or mixed curves; inactive = no such curve, though single readings can be large; an effect the other way counts as inactive or inconclusive.

Key:
[1] = qHTS assay to identify small molecule agonists of the sonic hedgehog signaling (Shh) pathway (AID 1259368; calls by dose curve;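 also: NIH/3T3-derived 3T3Gli1-Luc cells carrying a stable Gli1-driven firefly luciferase reporter; series mostly up to about 92 µM; nearly all actives have a fitted effect of over 15% in size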)
Procedure, shortened: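 A Gli1 transcriptional response element controlled firefly luciferase in 3T3Gli1-Luc cells. Compounds and a positive control were added 4 hr after plating, and cells were incubated a further 24 hr at 37 C before luminescence detection.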

[2] = qHTS assay to identify small molecule antagonists of the sonic hedgehog signaling (Shh) pathway (AID 1259369; calls by dose curve; also: nearly all actives have a fitted effect of over 45% in size)
Procedure, shortened: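 For antagonist detection, the reporter line received test compounds together with conditioned medium, incubated 24hr at 37 C, 5% CO2, then luminescence was recorded following 30min room-temperature luciferase reagent incubation.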

[3] = qHTS assay to identify small molecule agonists of the androgen receptor (AR) signaling pathway in the presence of an antagonist - cell viability counter screen (AID 1259379);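 also: MDA-kb2 human breast cancer cells carrying an MMTV luciferase reporter; series mostly up to about 92 µM; nearly all actives have a fitted effect of over 25% in size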
Procedure, shortened: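 Seed MDA-kb2 at 3,000 cells/well; incubate 5 hr, 37C, 0% CO2. Add nilutamide to 3.0uM final, then pin compounds at 15 concentrations. Incubate 16 hr. Add CellTiter-Fluor at 15 hr, read fluorescence after 1 hr.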

[4] = qHTS assay to identify small molecule agonists of the estrogen receptor beta (ER-beta) signaling pathway - cell viability counter screen (AID 1259380); also: nearly all actives have a fitted effect of over 30% in size
Procedure, shortened: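 CellTiter-Glo read, 30 min RT, same wells as bla assay; cells ER-beta-UAS-bla HEK293T; 16 hr compound, 37C; medium 2% charcoal-stripped FBS.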

[5] = qHTS assay to identify small molecule antagonists of the estrogen receptor beta (ER-beta) signaling pathway - cell viability counter screen (AID 1259382); also: series mostly up to about 92 µM; nearly all actives have a fitted effect of over 55% in size
Procedure, shortened: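 In this multiplexed counter screen, cells were seeded at 2,000 per well in medium with 2% charcoal-stripped FBS and incubated 6 hr before compound and 1nM final E2 were added. Sixteen hours later, ATP-based luminescence reported viability.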

[6] = molecular target: Estrogen receptor (Homo sapiens) (UniProt P03372); assay: qHTS assay to identify small molecule agonists of the estrogen receptor alpha (ER-alpha) signaling pathway in the presence of an antagonist (AID 1259383; calls by dose curve; also: top concentration of the series differs between compounds; nearly all actives have a fitted effect of over 15% in size)
Estrogen receptor (Homo sapiens), sequence (P03372 whole entry, looked up): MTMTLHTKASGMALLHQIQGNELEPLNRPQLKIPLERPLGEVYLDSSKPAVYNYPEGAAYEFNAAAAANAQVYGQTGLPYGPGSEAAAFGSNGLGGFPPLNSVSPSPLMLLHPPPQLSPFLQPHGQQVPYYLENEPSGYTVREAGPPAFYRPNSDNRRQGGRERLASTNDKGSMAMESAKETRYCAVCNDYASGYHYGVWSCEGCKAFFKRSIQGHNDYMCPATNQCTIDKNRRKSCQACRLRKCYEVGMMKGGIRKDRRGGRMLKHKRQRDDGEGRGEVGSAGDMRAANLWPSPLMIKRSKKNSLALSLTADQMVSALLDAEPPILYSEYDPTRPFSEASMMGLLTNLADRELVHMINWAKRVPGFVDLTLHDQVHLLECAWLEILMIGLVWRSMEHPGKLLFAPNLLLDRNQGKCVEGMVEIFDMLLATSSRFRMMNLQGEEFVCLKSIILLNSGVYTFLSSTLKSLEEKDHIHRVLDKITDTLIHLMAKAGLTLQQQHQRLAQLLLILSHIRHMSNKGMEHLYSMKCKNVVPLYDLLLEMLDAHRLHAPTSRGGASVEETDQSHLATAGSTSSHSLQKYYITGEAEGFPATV
Procedure, shortened: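 Stably transfected VM7Luc4E2 reporter cells, kept 5 days in charcoal-stripped serum, received ICI-182,780 at 10.0nM final before compound addition. Following 22hr incubation at 37C and 5% CO2, luciferase signal was read by luminescence.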

[7] = qHTS assay to identify small molecule agonists or antagonists of the thyroid stimulating hormone receptor (TSHR) signaling pathway - wild type cell line counter screen (AID 1259384; calls by dose curve)
Procedure, shortened: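 Wild-type Hek293 cells, 800/well, 18 h at 37C, then compound with Ro20-1724 for 30 min RT. cAMP by HTRF (cAMP-d2/anti-cAMP cryptate), 1 h RT, fluorescence read. 15 concentrations, triplicates.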

[8] = molecular target: Thyrotropin receptor (Homo sapiens) (UniProt P16473); assay: qHTS assay to identify small molecule antagonists of the thyroid stimulating hormone receptor (TSHR) signaling pathway (AID 1259385; calls by dose curve; also: nearly all actives have a fitted effect of over 20% in size)
Thyrotropin receptor (Homo sapiens), sequence (P16473 whole entry, looked up): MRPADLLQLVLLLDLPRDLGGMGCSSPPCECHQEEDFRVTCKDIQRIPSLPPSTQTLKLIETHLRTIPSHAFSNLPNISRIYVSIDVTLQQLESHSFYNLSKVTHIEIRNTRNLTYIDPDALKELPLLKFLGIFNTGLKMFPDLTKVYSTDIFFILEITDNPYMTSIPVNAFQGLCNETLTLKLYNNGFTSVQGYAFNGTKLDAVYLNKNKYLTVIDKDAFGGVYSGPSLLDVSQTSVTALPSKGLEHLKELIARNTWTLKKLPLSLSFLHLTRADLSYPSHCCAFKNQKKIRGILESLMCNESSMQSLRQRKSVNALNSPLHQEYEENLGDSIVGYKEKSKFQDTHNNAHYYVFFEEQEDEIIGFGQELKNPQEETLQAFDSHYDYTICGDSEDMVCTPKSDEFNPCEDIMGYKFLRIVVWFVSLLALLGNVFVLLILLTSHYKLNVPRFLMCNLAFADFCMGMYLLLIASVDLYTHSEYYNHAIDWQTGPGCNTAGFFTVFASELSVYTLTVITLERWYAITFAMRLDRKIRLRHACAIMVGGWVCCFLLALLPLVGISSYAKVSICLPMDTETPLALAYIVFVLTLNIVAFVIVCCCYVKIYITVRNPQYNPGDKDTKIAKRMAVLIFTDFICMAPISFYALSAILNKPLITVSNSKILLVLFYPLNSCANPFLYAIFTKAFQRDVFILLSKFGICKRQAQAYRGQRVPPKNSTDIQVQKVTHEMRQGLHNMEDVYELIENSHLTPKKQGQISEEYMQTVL
Procedure, shortened: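 TSHR-HEK293 cells (800/well) plated 18 h, then compounds with Ro20-1724 and TSH at 1.5 ng/mL final, 30 min at room temperature. cAMP quantified by HTRF (cAMP-d2/anti-cAMP-cryptate, 1 h); 15 concentrations in triplicate.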

[9] = qHTS assay to identify small molecule agonists of the estrogen receptor alpha (ER-alpha) signaling pathway in the presence of an antagonist - cell viability counter screen (AID 1259386);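 also: series mostly up to about 92 µM; cells exposed to compounds for 22 h at 37 °C before the viability read; nearly all actives have a fitted effect of over 30% in size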
Procedure, shortened: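 Viability counter screen using VM7Luc4E2 (full-length ER-alpha, four ERE-luciferase). The cells were treated with compounds alongside ICI-182,780 10.0nM for 22hr, and live-cell protease fluorescence was quantified with CellTiter-Fluor.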

[10] = molecular target: Progesterone receptor (Homo sapiens) (UniProt P06401); assay: qHTS assay to identify small molecule agonists of the progesterone receptor (PR) signaling pathway (AID 1346784; calls by dose curve; also: nearly all actives have a fitted effect of over 30% in size)
Progesterone receptor (Homo sapiens), sequence (P06401 whole entry, looked up): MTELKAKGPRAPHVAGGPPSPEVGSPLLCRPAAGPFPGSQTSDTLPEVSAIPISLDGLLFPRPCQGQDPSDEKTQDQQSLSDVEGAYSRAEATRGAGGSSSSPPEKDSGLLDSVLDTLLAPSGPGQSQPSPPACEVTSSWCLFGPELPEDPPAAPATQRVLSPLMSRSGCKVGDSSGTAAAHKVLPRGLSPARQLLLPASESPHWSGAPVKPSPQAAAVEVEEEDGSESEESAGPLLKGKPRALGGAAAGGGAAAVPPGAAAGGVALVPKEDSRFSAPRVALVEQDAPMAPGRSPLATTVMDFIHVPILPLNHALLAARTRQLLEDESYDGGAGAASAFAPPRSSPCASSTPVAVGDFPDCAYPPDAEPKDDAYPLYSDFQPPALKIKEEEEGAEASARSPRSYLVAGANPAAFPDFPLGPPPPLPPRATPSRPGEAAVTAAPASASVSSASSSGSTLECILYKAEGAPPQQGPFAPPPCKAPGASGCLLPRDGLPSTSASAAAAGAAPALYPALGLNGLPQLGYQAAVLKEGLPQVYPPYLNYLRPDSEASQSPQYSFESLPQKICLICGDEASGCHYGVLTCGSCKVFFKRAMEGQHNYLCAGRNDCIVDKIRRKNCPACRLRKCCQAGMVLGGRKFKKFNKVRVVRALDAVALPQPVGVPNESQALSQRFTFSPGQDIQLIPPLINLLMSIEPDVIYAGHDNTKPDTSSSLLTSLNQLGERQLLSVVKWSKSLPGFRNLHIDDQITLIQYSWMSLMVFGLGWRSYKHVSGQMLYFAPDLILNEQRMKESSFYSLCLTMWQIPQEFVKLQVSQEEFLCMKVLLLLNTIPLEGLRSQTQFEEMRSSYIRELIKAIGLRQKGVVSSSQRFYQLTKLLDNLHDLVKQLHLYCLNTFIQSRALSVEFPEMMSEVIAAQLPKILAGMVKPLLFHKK
Procedure, shortened: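 Compounds were tested for PR agonism in HEK 293T cells bearing a beta-lactamase gene under UAS control. Treatment lasted 16 hr at 37C; signal came from fluorescence of a FRET substrate.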

[11] = molecular target: Progesterone receptor (Homo sapiens) (UniProt P06401); assay: qHTS assay to identify small molecule antagonists of the progesterone receptor (PR) signaling pathway (AID 1346795; active = well fitted inhibition curve with a large enough effect in the signal ratio in the repeat runs, not every such curve was filed as active; the % refers to the signal ratio)
Procedure, shortened: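 In HEK293T cells bearing the PR-UAS-bla reporter, compound effects on promegestone-driven (1 nM) beta-lactamase expression are assessed after 16 hr using a fluorescent FRET substrate incubated 2 hr at room temperature.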

[12] = qHTS assay to identify small molecule antagonists of the progesterone receptor (PR) signaling pathway - cell viability counter screen (AID 1346798); also: series mostly up to about 92 µM; nearly all actives have a fitted effect of over 50% in size
Procedure, shortened: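 Following a 4 hr attachment, PR-UAS-bla HEK293T cells in charcoal-stripped FBS medium were exposed to compounds with R5020 for 16 hr; CellTiter-Glo was added and luminescence read after 30 min at room temperature.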

[13] = qHTS assay to identify small molecule agonists of the progesterone receptor (PR) signaling pathway - cell viability counter screen (AID 1346799; calls by dose curve; also: nearly all actives have a fitted effect of over 45% in size)
Procedure, shortened: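 Here, 3,000 PR-UAS-bla HEK293T cells per well were treated with compounds for 16 hr after a 6 hr preincubation at 37C and 5% CO2; cell viability is the CellTiter-Glo luminescence signal.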

[14] = qHTS assay to identify small molecule antagonists of the TGF-beta/Smad signaling pathway - cell viability counter screen (AID 1346824); also: nearly all actives have a fitted effect of over 50% in size
Procedure, shortened: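 SBE-bla HEK 293T cells, incubated overnight, then compound plus 0.25 ng/mL TGF-beta1 (stock added) for 5 hr at 37 C. Viability was read in the same wells by CellTiter-Glo luminescence after 30 min at room temperature.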

[15] = qHTS assay to identify small molecule agonists of the TGF-beta/Smad signaling pathway - cell viability counter screen (AID 1346829); also: top concentration of the series differs between compounds; nearly all actives have a fitted effect of over 45% in size
Procedure, shortened: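 Here the cytotoxicity of library compounds is measured in SBE-bla HEK 293T cells treated for 5 hr, using CellTiter-Glo added to wells already read for the beta-lactamase reporter.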

[16] = qHTS assay to identify small molecule agonists of the TGF-beta/Smad signaling pathway (AID 1346859; active = well fitted activation curve with a large enough effect in the signal ratio in the repeat runs, not every such curve was filed as active; the % refers to the signal ratio; also: series mostly up to about 77 µM)
Procedure, shortened: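 Each well held 4,000 SBE-bla HEK 293T cells incubated overnight before compound addition; 5 hr later the cleavable FRET substrate went on for 2 hr at room temperature, and fluorescence was read at two emissions.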

[17] = molecular target: Estrogen receptor beta (Homo sapiens) (UniProt Q92731); assay: qHTS assay to identify small molecule agonists of the estrogen receptor beta (ER-beta) signaling pathway (AID 1259377; active = well fitted activation curve with a large enough effect in the signal ratio in the repeat runs, not every such curve was filed as active; the % refers to the signal ratio)
Estrogen receptor beta (Homo sapiens), sequence (Q92731 whole entry, looked up): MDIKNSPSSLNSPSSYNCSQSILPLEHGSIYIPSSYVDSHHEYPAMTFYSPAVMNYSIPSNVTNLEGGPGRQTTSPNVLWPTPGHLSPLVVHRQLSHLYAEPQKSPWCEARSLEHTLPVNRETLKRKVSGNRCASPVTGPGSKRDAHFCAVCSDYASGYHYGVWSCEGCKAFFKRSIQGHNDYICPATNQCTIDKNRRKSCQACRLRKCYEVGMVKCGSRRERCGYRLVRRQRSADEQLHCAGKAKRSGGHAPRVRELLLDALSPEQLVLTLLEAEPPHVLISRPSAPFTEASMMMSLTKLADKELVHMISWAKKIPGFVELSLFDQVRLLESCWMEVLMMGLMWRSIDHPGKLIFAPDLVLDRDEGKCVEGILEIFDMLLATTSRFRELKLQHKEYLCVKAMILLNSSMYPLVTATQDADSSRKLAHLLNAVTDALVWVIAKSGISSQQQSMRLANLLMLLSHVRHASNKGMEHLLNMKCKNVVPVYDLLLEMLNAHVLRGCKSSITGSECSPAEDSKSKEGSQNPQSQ
Procedure, shortened: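 Read-out: beta-lactamase FRET fluorescence. Cell line: ER-beta-UAS-bla HEK293T in 2% charcoal-stripped FBS. Exposure: 16 hr at 37C. Substrate step: 2 h at room temperature.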

[18] = molecular target: Estrogen receptor beta (Homo sapiens) (UniProt Q92731); assay: qHTS assay to identify small molecule antagonists of the estrogen receptor beta (ER-beta) signaling pathway (AID 1259378; active = well fitted inhibition curve with a large enough effect in the signal ratio in the repeat runs, not every such curve was filed as active; the % refers to the signal ratio)
Procedure, shortened: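 ER-beta-UAS-bla HEK293T cells in 2% charcoal-stripped FBS medium treated with compound plus 1nM final 17-beta-estradiol for 16 hr at 37C. Beta-lactamase reporter read by FRET substrate fluorescence after 2 hours at room temperature.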

[19] = molecular target: Thyrotropin-releasing hormone receptor (Homo sapiens) (UniProt P34981); assay: qHTS assay to identify small molecule antagonists of the thyrotropin-releasing hormone receptor (TRHR) signaling pathway (AID 1346877; active = well fitted inhibition curve with a large enough effect in the repeat runs, not every such curve was filed as active; also: series mostly up to about 51 µM)
Thyrotropin-releasing hormone receptor (Homo sapiens), sequence (P34981 whole entry, looked up): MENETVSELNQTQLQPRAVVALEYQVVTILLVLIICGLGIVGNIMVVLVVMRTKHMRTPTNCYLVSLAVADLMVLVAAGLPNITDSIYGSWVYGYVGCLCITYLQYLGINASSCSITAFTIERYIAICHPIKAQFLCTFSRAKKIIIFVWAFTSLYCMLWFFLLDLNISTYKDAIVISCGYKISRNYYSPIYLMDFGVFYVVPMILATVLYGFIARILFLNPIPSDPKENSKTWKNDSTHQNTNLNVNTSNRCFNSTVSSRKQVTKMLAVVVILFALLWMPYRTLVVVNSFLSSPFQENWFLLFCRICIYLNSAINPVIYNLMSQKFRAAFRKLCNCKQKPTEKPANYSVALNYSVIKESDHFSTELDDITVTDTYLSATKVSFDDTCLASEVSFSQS
Procedure, shortened: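 Following an 18 h incubation at 37 °C and a 2 h calcium dye load, TRHR-HEK293 cells were exposed to compound (5 min, room temperature) and challenged with TRH, 1 nM final.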

[20] = molecular target: Androgen receptor (Homo sapiens) (UniProt P10275); assay: qHTS assay to identify small molecule agonists of the androgen receptor (AR) signaling pathway in the presence of an antagonist (AID 1259381; calls by dose curve; also: nearly all actives have a fitted effect of over 15% in size)
Androgen receptor (Homo sapiens), sequence (P10275 whole entry, looked up): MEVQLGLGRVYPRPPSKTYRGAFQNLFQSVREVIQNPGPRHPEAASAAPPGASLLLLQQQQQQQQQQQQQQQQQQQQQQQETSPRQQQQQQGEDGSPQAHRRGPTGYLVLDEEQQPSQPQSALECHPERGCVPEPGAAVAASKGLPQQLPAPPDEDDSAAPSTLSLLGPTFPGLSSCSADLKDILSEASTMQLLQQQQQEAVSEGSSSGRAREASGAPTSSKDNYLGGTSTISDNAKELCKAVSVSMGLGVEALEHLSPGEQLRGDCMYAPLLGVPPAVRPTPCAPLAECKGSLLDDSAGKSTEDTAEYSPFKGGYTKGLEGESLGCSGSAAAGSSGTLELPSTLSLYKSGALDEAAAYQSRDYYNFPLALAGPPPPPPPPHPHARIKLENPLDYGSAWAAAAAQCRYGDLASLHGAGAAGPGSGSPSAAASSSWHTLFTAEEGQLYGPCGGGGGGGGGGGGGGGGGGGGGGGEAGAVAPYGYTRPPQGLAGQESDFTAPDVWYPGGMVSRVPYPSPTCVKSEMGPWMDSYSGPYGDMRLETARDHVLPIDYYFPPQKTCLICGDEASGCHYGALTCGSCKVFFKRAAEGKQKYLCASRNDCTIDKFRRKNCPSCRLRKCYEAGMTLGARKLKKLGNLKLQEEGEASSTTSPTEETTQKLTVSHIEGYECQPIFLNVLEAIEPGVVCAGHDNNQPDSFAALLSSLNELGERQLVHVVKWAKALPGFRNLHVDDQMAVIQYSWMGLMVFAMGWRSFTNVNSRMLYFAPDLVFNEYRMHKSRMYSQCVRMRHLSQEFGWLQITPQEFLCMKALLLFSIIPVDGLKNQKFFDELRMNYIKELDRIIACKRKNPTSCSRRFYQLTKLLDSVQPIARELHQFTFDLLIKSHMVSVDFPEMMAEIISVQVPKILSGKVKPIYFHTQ
Procedure, shortened: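 Test compounds at 15 concentrations were incubated for 16hr with MDA-kb2 reporter cells in presence of 3.0uM nilutamide (final). Signal: ONE-Glo luciferase luminescence.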

Measured: Potency

CCNc1cccc(C)c1
not listed: [17] | [18] | [19] | [20]
inactive: all other assays above

O=[N+]([O-])c1ccc2nc[nH]c2c1
not listed: [2] | [20]
inactive: all other assays above

CN(C)CCOC(=O)COc1ccc(Cl)cc1
not listed: [3] | [6] | [7] | [20]
inactive: all other assays above

CCO[Si](CCCN)(OCC)OCC
not listed: [3] | [7] | [17] | [18] | [20]
inactive: all other assays above

COC(=O)c1cccnc1
not listed: [6] | [17] | [18] | [19]
inactive: all other assays above

CCCCCCO
not listed: [7] | [17] | [18] | [19] | [20]
inactive: all other assays above

C=C(C)CNCC
not listed: [6] | [7] | [17] | [18] | [19] | [20]
inactive: all other assays above

CCCCC(C=O)CC (centres undefined)
not listed: [2] | [19] | [20]
inactive: all other assays above

CC1(C)S[C@@H]2[C@H](NC(=O)COc3ccccc3)C(=O)N2[C@H]1C(=O)O
not listed: [17] | [18] | [20]
inactive: all other assays above
